HCV inh – blocks hepatitis C virus; Huh7.5.1 HCVcc-Cre infection, luciferase reporter, 44 h; 340,000 tested, 3.4% active; AID 651820; Potency, µM (titrated, usually from 41.8 µM), for inactives: top-dose activity change, negative = inhibition, actives largely listed as inhibitors; active means well fitted inhibition curve with a large enough effect; inconclusive means small, poorly fitted or top-dose-only effect, or another doubt; inactive means no such curve, though single readings can be large or run the other way
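HCVcc-Cre virus at an moi near 0.5 was added right after compound to cells cultured 4 h from seeding (1,000 cells/well). Luciferase activity was determined 44 h later, 15 min after substrate addition at RT.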
Vaccinia mCherry – vaccinia inhibition (mCherry reporter) | AID 720579 | 310,000 tested, 0.63% active | Vaccinia virus mCherry reporter infection, fluorescence | Potency, µM (top dose mostly 36.5 µM), inactives show top-dose activity change, negative = inhibition, most hits filed as inhibitors; calls by dose curve; tested in A549 cells; further: nearly all actives have a fitted effect of over 35% in size
Lassa entry inh – inhibitors of Lassa virus binding or cell entry. Lassa virus pseudotype entry inhibition, cell reporter. Potency, µM (doses to about 37.9 µM), without a hit: at the highest dose activity change, negative = inhibition, most hits filed as inhibitors. 300,000 tested, 1.2% active; calls by dose curve; tested in HEK293 cells; further: nearly all actives have a fitted effect of over 50% in size
VACV Venus inh – inhibitors of vaccinia virus (Venus reporter) | Vaccinia virus Venus reporter expression, fluorescence | Potency, µM (highest dose often 36.5 µM), for the others: at the top dose activity change, negative = inhibition, most hits filed as inhibitors | 330,000 tested, 0.46% active; calls by dose curve; tested in A549 cells; further: nearly all actives have a fitted effect of over 30% in size
Marburg entry inh – blocks Marburg virus binding to or entry into cells | 300,000 tested, 1.8% active | Potency, µM (titrated, usually from 37.8 µM), for the others: at the highest dose activity change, negative = inhibition, hits mostly inhibitors | Marburg virus pseudotyped entry inhibition, cell reporter | AID 540276; calls by dose curve; tested in HEK293 cells
FMDV inh – antivirals against foot and mouth disease virus | FMDV antiviral cell-based qHTS | Potency, µM (series often up to 57.9 µM), for the others: at the highest dose activity change, negative = inhibition, usual class: inhibitors | 410,000 tested, 1.2% active; calls by dose curve; tested in HEK293T cells; further: read-out not given here; nearly all actives have a fitted effect of over 45% in size
* hit, by the source's call; i = inactive; ? = inconclusive; . = not tested or not shown; [ ] = remark or other dose. Shown are actives, neighbours in structure and some others; about 5.3% of the full set was active somewhere. On the % scale 0 is the no-effect control and ±100 the full control effect; potency means the concentration at half of the fitted maximal effect.

SMILES | HCV inh | Vaccinia mCherry | Lassa entry inh | VACV Venus inh | Marburg entry inh | FMDV inh
CCOc1cccc(/C=C(/C#N)c2nc3ccccc3[nH]2)c1OCC(=O)O | 5% | . | . | . | . | -12%
O=C(COc1ccc(Cl)cc1)OCC(=O)N1CCOCC1 | -4% | . | . | . | . | -16%
Cc1ccc(-c2cc(-c3ccccc3)no2)c(O)c1 | 9% | -13% | 5µM* | 0% | ? | ?
Cc1onc(-c2ccccc2)c1C(=O)c1c[nH]c(C(=O)NCc2ccccn2)c1 | 10µM* | -5% | ? | -19% | 28%[46.1 µM] | ?
O=C(Cc1ccc(Cl)c(Cl)c1)N1CCCCC1CN1CCCC1 (stereo not given) | . | -24% | ? | -9% | 8.9µM* | -26%
COc1ccc(-c2cn[nH]c2-c2ccc(OCc3ccc(F)cc3)cc2O)cc1OC | ? | -22% | ? | -27% | ? | 25µM*
COc1ccc2ccccc2c1CN1CCCC(n2cc(C(=O)N3CCCC3)nn2)C1 (stereo not given) | . | -4% | . | -1% | . | 12%
N#CC1=C(N)N2C(=C(C#N)C13CCN(Cc1ccccc1)CC3)Nc1ccccc12 | -6% | . | 5% | . | -21% | -2%
CCN(CC)S(=O)(=O)c1ccc(C)c(NC(=O)CNc2cccc(S(=O)(=O)N3CCOCC3)c2)c1 | ? | -28% | -10% | -5% | 0%[46.1 µM] | -27%
CCOC(=O)NC1(NC(C)C)Oc2ccccc2O1 | -16% | -7% | -19% | -20% | 13% | -18%
NC(=O)c1nn2c(C(F)(F)F)cc(-c3ccccc3)nc2c1Br | 0.89µM* | . | . | . | . | -8%
Cn1cccc1-c1nc2ccc(NC(=O)c3ccccc3)cc2[nH]1 | ? | i | -10% | -11% | -8% | 6%
Cc1c(C(=O)NCc2ccc(Cl)c(Cl)c2)sc(=O)n1Cc1ccc(S(=O)(=O)N(C)C)cc1 | . | -6% | . | -18% | . | 22µM*
COC(=O)[C@@]12Cc3ccccc3[C@H]1C[C@H](C)[C@@H](C)N2C(=O)C(F)(F)F | . | . | . | . | 3%[14.2 µM] | .
CCN(CC)CCCNC(=O)c1cc2c(-c3ccc(Cl)cc3)nn(C)c2s1 | 11µM* | -14% | . | ? | . | -6%
O=C1C(=O)c2ccccc2-c2ccccc21 | 2.8µM* | 2.8µM* | . | 4.5µM* | . | 5.6µM*
CCN1CCN(c2ccc(NC(=O)c3ccc4c(c3)[nH]c(=O)n4Cc3ccc(OC)cc3)cc2)CC1 | ? | ? | ? | ? | 7.9µM* | -10%
CCCCN1CC[C@H]2C=CC[C@@H](C(=O)N3CCOCC3)[C@H]2C1=O | 0.56µM* | -3% | . | -8% | . | -5%
O=[N+]([O-])c1ccc(-c2ccc(/C=N/Nc3nc(NCc4ccccc4)nc(N4CCOCC4)n3)o2)cc1 | ? | -3% | 8%[46.1 µM] | -23% | 10µM* | -13%
Nc1nc(CN2CCN(c3ccccn3)CC2)nc(Nc2ccc(F)cc2)n1 | ? | . | ? | . | 2.6µM* | ?
OCCNc1ncnc2c1ncn2[C@H]1CN(Cc2ccc(-c3ccccc3)cc2)C[C@@H](CO)O1 | . | 6% | . | -11% | . | ?
CCCCN(CCC(=O)O)c1ccc(/C=C/c2ccnc3ccccc23)cc1 | . | ? | . | -8% | . | .
Cc1ccc(CN2CCOc3ccc(CN4CCN(CCO)CC4)cc3C2)s1 | . | -1% | . | -3% | . | -5%
COc1ccc2[nH]c(=O)c3c(c2c1)OC(C)(C)C=C3 | -9% | 13µM* | -14% | 11µM* | -6% | -24%
CCCCOc1ccc(C(=O)Nc2ccncc2)cc1 | 8.9µM* | . | ? | ? | ? | ?
SMILES | HCV inh | Vaccinia mCherry | Lassa entry inh | VACV Venus inh | Marburg entry inh | FMDV inh
O=c1oc2ccccc2cc1-c1cn2ccccc2n1 | ? | -7% | 1.8µM* | ? | ? | 7.9µM*
CC(=O)Nc1cc(OC(C)=O)c2nonc2c1OC(C)=O | ? | 7.9µM* | ? | 7.9µM* | ? | ?
COc1ccccc1N1CCN(C(=O)c2c(-c3ccccc3Cl)noc2C)CC1 | 11µM* | . | ? | ? | ? | ?
CCn1c(O)c(N=NC(=S)NCC2CCCO2)c2ccccc21 (stereo not given) | ? | -9% | . | -19% | . | -1%
O=C(Nc1cccc(S(=O)(=O)NC2=NCCC2)c1)c1cn(-c2ccccc2)nc1-c1ccc(F)cc1 | 11µM* | . | . | . | . | 25%
O=C(O)C1CC(Br)C(Br)CC1C(=O)O (stereo not given) | . | i | . | -15% | . | -8%
Cc1ncc(CO)c(/C=N/NC(=S)Nc2cccc(Cl)c2)c1O | ? | ? | . | ? | . | -10%
COc1ccc2oc3cc(C)[n+]([O-])c(-c4ccc(Cl)cc4)c3c2c1 | ? | i | ? | -12% | ? | 35µM*
CCC(Sc1nncn2c1cc1oc(C)cc12)C(=O)Nc1ccc(F)cc1 (stereo not given) | . | -7% | 27%[46.1 µM] | -14% | . | -25%
CN(C)C(CNC(=O)c1ccc2c(=O)n(-c3ccccc3F)c(=S)[nH]c2c1)Cc1ccccc1 (stereo not given) | 2.2µM* | -5% | 0% | -6% | ? | -12%
COc1ccccc1C(=O)NCCOc1ccc(C(C)(C)C)cc1 | -20% | . | . | . | . | -19%
O=C(C(NS(=O)(=O)c1cccs1)c1ccccc1)N1CCN(c2ccccc2F)CC1 (stereo not given) | ? | -2% | 7.3µM* | -12% | ? | -17%
Cc1c(C(=O)N(Cc2ccccc2F)C2CCS(=O)(=O)C2)oc2ccc(F)cc12 (stereo not given) | . | -7% | -24%[46.1 µM] | -9% | ? | 0%
Cc1ccc(S(=O)(=O)N2C[C@H]3n4c(=O)ccc(=O)n4C[C@H](OC(=O)NCC4CCCCC4)[C@@]3(O)C2)cc1 | . | ? | . | ? | . | 32µM*
CCOC(=O)c1cc(-c2ccccc2)n(CCCC(=O)Nc2ccccc2C)c1C | . | -21% | ? | -9% | . | -9%
CCN(CC)c1ccc2c(c1)OC(N)=C(C#N)C2c1cccnc1 (stereo not given) | ? | ? | ? | -13% | ? | ?
COCCN1C(=O)C2=C(C1=O)C1N(C)c3ccccc3[C@@]13C[C@@H](CO)N(C(=O)c1ccc(Br)cc1)C3=N2 (stereo not given in full) | . | . | ? | . | -7%[14.2 µM] | .
O=C(NCC1CCCO1)c1cc2ccccc2cc1O (stereo not given) | -8% | -18% | ? | -15% | -7% | 67%
CCOc1ccccc1C(=O)Nc1nnc(COC)s1 | 7.1µM* | -2% | 21%[46.1 µM] | -5% | -13% | 19%
CCCCCCCc1cc2ccccc2c2c(C(=O)OCC)c(C(=O)OCC)c(C(=O)OCC)n12 | . | . | . | . | -5%[14.2 µM] | .
Cc1ccc(-c2csc(NC(=O)CSc3nnc4c(n3)[nH]c3ccccc34)n2)cc1 | -27% | ? | 3.2µM* | ? | ? | ?
COc1ccccc1NS(=O)(=O)c1cc(NC(=O)CN2C(=O)NC3(CCCCC3)C2=O)ccc1C | 13µM* | . | . | . | . | -6%
COc1ccc([C@]23Cc4cc(C#N)ccc4[C@H](O2)c2c(cc(-c4ccccc4)oc2=O)O3)cc1 | . | . | . | . | 7%[14.2 µM] | .

Screening results from PubChem BioAssay.
